# From PubChem BioAssay (NCI)
# The panel holds about 83,000 compounds, 20% with a hit somewhere; the sample as a whole holds those more often.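 Percent growth is the endpoint: 0 to 100 indicates growth inhibition (40 means 60% inhibition), 0 means no net growth, and negative values indicate cell death.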 Active and inactive are the calls of the source. How the source made its calls: active means growth percent below 10; inactive means the rest.
# Test system: HS 578T breast
# Test: NCI-60 one-dose screen, 48 h (100 = growth as untreated, 0 = no growth, -100 = all killed)
# Details: 10 µM unless noted
row,Structure (SMILES),growth
1,COC(=O)c1ccc2[nH]c(O)c(C(=Nc3ccc(N(C)C(=O)CN4CCN(C)CC4)cc3)c3ccc4c(c3)OCO4)c2c1,10.5% (inactive)
2,CCCCCCC(C(=O)OCC)(C(=O)OCC)C1CCCCCC1,105% (inactive)
3,CCOC(=O)NC1=NCC(C)(C)S1,98.7% (inactive)
4,COC(=O)C(N)CC(C)C (stereo unspecified),111% (inactive)
5,O=C(Nc1cccc(Cn2c(=O)[nH]c3ccc(Oc4ncccn4)cc3c2=O)c1)c1cccc(F)c1,92.8% (inactive)
6,COc1cc2ncnc(-n3ncc4cc(NC(=O)Nc5ccccc5)ccc43)c2cc1OC,-18.9% (active)
7,O=C1C(=O)c2ccccc2C(O)=C1CCCc1ccc(Oc2ccccc2)cc1,95.7% (inactive)
8,CCCCCCCCCCC1OC(C)CC(C)O1 (stereo unspecified),101% (inactive)
9,O=C(NCCO)C(F)(F)F,106% (inactive)
10,COc1cc(N2C(=O)C=CC2=O)ccc1N1C(=O)C=CC1=O,102% (inactive)
11,c1cc[c]([Bi]([c]2ccccc2)[c]2ccccc2)cc1,100% (inactive)
12,O=C(CN1C(=O)NC(c2ccccc2)(c2ccccc2)C1=O)c1ccc(N2CCCC2)cc1,87.7% (inactive)
13,CC(O)CN(CCO)CCN(CCO)CC(C)O (stereo unspecified),108% (inactive)
14,Cc1ccc(S(=O)(=O)NC(CCC(=O)Nc2ccccc2)C(=O)Nc2ccccc2)cc1 (stereo unspecified),2.98% (active)
15,COC1(OC)N=C(N)C2(C#N)C3(C(=O)Nc4ccccc43)C12C#N (stereo unspecified),67.2% (inactive)
16,Nc1cc(N)c2nc(-c3ccccc3)c(NCCc3ccc(Cl)c(Cl)c3)nc2c1,-22.7% (active)
